The text below walks through data of PubChem BioAssay (NCATS).

Inconclusive results are not listed. Where a call stands in place of a potency, no number is given. Active and inactive are the calls of the source. Calls come from the whole dose curve; as a rule, active = well fitted inhibition curve with a large enough effect; inconclusive = small, poorly fitted or top-dose-only effect; inactive = flat fitted curve, though single readings scatter.
Potency is the fitted concentration of half-maximal effect.

In the assay the test system is astro (control astrocytes). Put plainly: Drug repurposing screens with cells derived from glioblastoma tumor samples (AID 1345199). Note: nearly all actives have a fitted effect of over 40% in size. As to conditions: viability, ATP luminescence, 48 h; series mostly up to 45.9 µM. The procedure:
CD133+ cells were isolated from GBM patient biopsies and cultured as neurospheres. Neurospheres from four patients were used to screen the NCATS pharmaceutical collection (NPC) library of approved drugs and bioactive compounds. […] The neurospheres were incubated with drugs for 48 hours in 1536-well format, then assayed with an ATP content cell viability assay. […] These hits were cherry picked to confirm activity in the four original GBM lines screened plus three other slower growing GMB lines (unable to yield enough cells for a full primary screen). Variable activities of the confirmed primary hits in the different GBM patient lines were observed. The patient line 206 responded to the greatest number of compounds and line 923 responded to the least amount of active compounds.
Regarding `CC(CNC1CCCCC1)OC(=O)c1ccccc1` (stereo not given), the Potency entry was “inactive”. For `NC(=O)c1ccccc1O`, the Potency result is “inactive”. Regarding `CCOC(=O)c1c(N)sc2c1CCN(Cc1ccccc1)C2`, the Potency result is “inactive”. The entry for `C=C[C@H]1CN2CC[C@H]1C[C@@H]2[C@@H](O)c1ccnc2ccc(OC)cc12` is “inactive”; for `CCOC(=O)c1ccc(N)cc1` it is “inactive”; for `CN1CCc2cccc3c2[C@H]1Cc1ccc(O)c(O)c1-3` it is 20 µM (active).

With `N#C/C(=C1\SCC(c2ccccc2Cl)S1)n1ccnc1` (stereo not given), the Potency result is “inactive”. Under `CCN1CCN(C(=O)N[C@@H](C(=O)N[C@@H]2C(=O)N3C(C(=O)O)=C(CSc4nnnn4C)CS[C@H]23)c2ccc(O)cc2)C(=O)C1=O` stands “inactive”; under `C[N+]12CCC(CC1)C(OC(=O)C(O)(c1ccccc1)c1ccccc1)C2` (stereo not given), “inactive”. Under `CCOC(=O)C(C#N)=C(c1ccccc1)c1ccccc1` stands “inactive”; under `CC(=O)OCC1=C(C(=O)O)N2C(=O)[C@@H](NC(=O)CSc3ccncc3)[C@H]2SC1`, “inactive”; under `C=C[C@H]1CN2CC[C@H]1C[C@H]2[C@H](O)c1ccnc2ccc(OC)cc12`, “inactive”. Under `Cc1ccc(S(=O)(=O)NC(=O)NC2CCCC2)cc1` stands “inactive”; under `Cc1cn([C@H]2C[C@H](F)[C@@H](CO)O2)c(=O)[nH]c1=O`, “inactive”; under `NC1CCN(c2nc3c(cc2F)c(=O)c(C(=O)O)cn3-c2ccc(F)cc2F)C1` (stereo not given), “inactive”.

For the molecule `CCCCCCCCCCCCCCCC(=O)O`, the Potency result was “inactive”. The entry for `CN1CCN(c2cc3c(cc2F)c(=O)c(C(=O)O)cn3-c2ccc(F)cc2)CC1` is “inactive”; for `CN1CCC(OC(c2ccccc2)c2ccccc2)CC1` it is “inactive”. The entry for `CN=C(N)NCCC[C@H](N)C(=O)O` is “inactive”; for `CN(C)CCOC(c1ccc(Cl)cc1)c1ccccn1` (stereo not given) it is “inactive”. The entry for `CC(C)Cc1ccc(CC(=O)O)cc1` is “inactive”; for `CCN(CC)CCOc1ccccc1C(=O)CCc1ccccc1` it is “inactive”.

For the molecule `COc1cc(NS(=O)(=O)c2ccc(N)cc2)ncn1`, the Potency result was “inactive”. Under `COc1ccc(/C=N/NC(=O)c2ccncc2)cc1OC` stands “inactive”; under `COc1ccc(C(=O)c2ccccc2O)c(O)c1`, “inactive”.

Take `C[C@@H](O)[C@H]1C(=O)N2C(C(=O)O)=C(S[C@@H]3CN[C@H](CNS(N)(=O)=O)C3)[C@H](C)[C@H]12`: the Potency result was “inactive”.

As for `CCN(CC)CCNC(=O)c1cc(Br)c(N)cc1OC`, the Potency result was “inactive”. With `Oc1ccccc1C=NCc1ccccc1`, the Potency result was “inactive”. Under `CCN(CC)CCOc1ccc2c(c1)C(=O)c1cc(OCCN(CC)CC)ccc1-2` stands “inactive”; under `Cc1cc(NS(=O)(=O)c2ccc(N)cc2)nc(C)n1`, “inactive”. The entry for `CC(=O)O[C@H]1C[C@@H]2CC[C@@H]3[C@H](CC[C@@]4(C)[C@H]3C[C@H]([N+]3(C)CCCCC3)[C@@H]4OC(C)=O)[C@@]2(C)C[C@@H]1N1CCCCC1` is “inactive”.

In the case of `O=C(CCCN1CC=C(n2c(=O)[nH]c3ccccc32)CC1)c1ccc(F)cc1`, the Potency entry is “inactive”.

`C/C=C/C=N/NC(=O)c1ccncc1`: the Potency entry is “inactive”. As to `CCC(Cc1c(I)cc(I)c(N)c1I)C(=O)O` (stereo not given), the Potency entry is “inactive”. `COc1ccc(-c2cc(C(F)F)nn2-c2ccc(S(N)(=O)=O)cc2)cc1F`: the Potency result was “inactive”. On to `CCOCCn1c(N2CCCN(C)CC2)nc2ccccc21`, for which the Potency entry is “inactive”. Under `CCOc1ccccc1OCCN[C@H](C)Cc1ccc(OC)c(S(N)(=O)=O)c1` stands “inactive”. On to `CCc1ccc(C(=O)C(C)CN2CCCCC2)cc1` (stereo not given), for which the Potency result was “inactive”. With `CCCCC(CC)COC(=O)c1ccc(N(C)C)cc1` (stereo not given), the Potency entry is “inactive”.

For the molecule `Cc1cccc(C)c1NC(=O)CN1CCCCCC1`, the Potency entry was “inactive”.
